# Results as given in publication PMC8384837, “Expanding the binding specificity for RNA recognition by a PUF domain”.
# Tests used:
# Test in all cases: yeast three-hybrid, YBZ-1, SC-Leu-His + 0.5 mM 3-AT, 4 days
# Details in all cases: tags: N-Gal4 AD-HA kept; label: inside an RPR1-promoter hybrid RNA with tandem MS2 sites; ssRNA
# PUM1 PUF domain R3-SRS = PUM1 PUF domain R3-SRS (Homo sapiens, UniProt Q14671 828-1176, C935S;Q939S)
# Outline: (§1)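 Each repeat of the Pumilio-1 PUF domain was randomized at its three base-contacting residues, and these libraries were co-expressed from a centromeric plasmid with matching RNA elements in strain YBZ-1. After four days on SC-Leu (input) or SC-Leu-His + 0.5 mM 3-AT (selection), the repeat regions were PCR-amplified and Illumina-sequenced. The interaction score compares variant frequency between input and selection as a log change, computed in log2 with a pseudocount of 1 for absent variants.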
# PUM1 PUF domain R3-WYG = PUM1 PUF domain R3-WYG (Homo sapiens, UniProt Q14671 828-1176, C935W;R936Y;Q939G)
# Outline: as §1
# PUM1 PUF domain R3-IWT = PUM1 PUF domain R3-IWT (Homo sapiens, UniProt Q14671 828-1176, C935I;R936W;Q939T)
# Outline: as §1
# PUM1 PUF domain R3-ARD = PUM1 PUF domain R3-ARD (Homo sapiens, UniProt Q14671 828-1176, C935A;Q939D)
# Outline: as §1
# PUM1 PUF domain R3-DWR = PUM1 PUF domain R3-DWR (Homo sapiens, UniProt Q14671 828-1176, C935D;R936W;Q939R)
# Outline: as §1
# PUM1 PUF domain R5-SGT = PUM1 PUF domain R5-SGT (Homo sapiens, UniProt Q14671 828-1176, C1007S;R1008G;Q1011T)
# Outline: as §1
# PUM1 PUF domain R4-WAC = PUM1 PUF domain R4-WAC (Homo sapiens, UniProt Q14671 828-1176, N971W;H972A;Q975C)
# Outline: as §1
# PUM1 PUF domain R5-RHC = PUM1 PUF domain R5-RHC (Homo sapiens, UniProt Q14671 828-1176, C1007R;R1008H;Q1011C)
# Outline: as §1
# PUM1 PUF domain R5-GMI = PUM1 PUF domain R5-GMI (Homo sapiens, UniProt Q14671 828-1176, C1007G;R1008M;Q1011I)
# Outline: as §1
# PUM1 PUF domain R5-LNL = PUM1 PUF domain R5-LNL (Homo sapiens, UniProt Q14671 828-1176, C1007L;R1008N;Q1011L)
# Outline: as §1
# PUM1 PUF domain R5-RSD = PUM1 PUF domain R5-RSD (Homo sapiens, UniProt Q14671 828-1176, C1007R;R1008S;Q1011D)
# Outline: as §1
# PUM1 PUF domain R8-FYR = PUM1 PUF domain R8-FYR (Homo sapiens, UniProt Q14671 828-1176, N1122F;Q1126R)
# Outline: as §1
# PUM1 PUF domain R8-MHR = PUM1 PUF domain R8-MHR (Homo sapiens, UniProt Q14671 828-1176, N1122M;Y1123H;Q1126R)
# Outline: as §1
# PUM1 PUF domain R2-LWT = PUM1 PUF domain R2-LWT (Homo sapiens, UniProt Q14671 828-1176, N899L;Y900W;Q903T)
# Outline: as §1
# PUM1 PUF domain R3-GPC = PUM1 PUF domain R3-GPC (Homo sapiens, UniProt Q14671 828-1176, C935G;R936P;Q939C)
# Outline: as §1
# PUM1 PUF domain R4-GPM = PUM1 PUF domain R4-GPM (Homo sapiens, UniProt Q14671 828-1176, N971G;H972P;Q975M)
# Outline: as §1
# PUM1 PUF domain R5-IYH = PUM1 PUF domain R5-IYH (Homo sapiens, UniProt Q14671 828-1176, C1007I;R1008Y;Q1011H)
# Outline: as §1
# PUM1 PUF domain R8-KFD = PUM1 PUF domain R8-KFD (Homo sapiens, UniProt Q14671 828-1176, N1122K;Y1123F;Q1126D)
# Outline: as §1
# PUM1 PUF domain R8-KHT = PUM1 PUF domain R8-KHT (Homo sapiens, UniProt Q14671 828-1176, N1122K;Y1123H;Q1126T)
# Outline: as §1
# PUM1 PUF domain R1-RHR = PUM1 PUF domain R1-RHR (Homo sapiens, UniProt Q14671 828-1176, S863R;R864H;Q867R)
# Outline: as §1
# PUM1 PUF domain R3-DWR, sequence (Q14671 828-1176 C935D/R936W/Q939R): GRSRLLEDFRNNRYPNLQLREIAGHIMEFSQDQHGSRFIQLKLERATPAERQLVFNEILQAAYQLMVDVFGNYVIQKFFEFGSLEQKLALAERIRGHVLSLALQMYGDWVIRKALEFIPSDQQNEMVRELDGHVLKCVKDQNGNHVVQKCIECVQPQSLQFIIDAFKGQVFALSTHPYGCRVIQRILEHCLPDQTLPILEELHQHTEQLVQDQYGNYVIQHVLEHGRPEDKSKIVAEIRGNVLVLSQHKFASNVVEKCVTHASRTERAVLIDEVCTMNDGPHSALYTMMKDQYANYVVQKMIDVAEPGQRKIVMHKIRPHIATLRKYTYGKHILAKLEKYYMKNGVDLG
# PUM1 PUF domain R3-SRS, sequence (Q14671 828-1176 C935S/Q939S): as the sequence (Q14671 828-1176 C935D/R936W/Q939R) above, with D108S, W109R, R112S counted along it
# PUM1 PUF domain R2-LWT, sequence (Q14671 828-1176 N899L/Y900W/Q903T): as the sequence (Q14671 828-1176 C935D/R936W/Q939R) above, with N72L, Y73W, Q76T, D108C, W109R, R112Q counted along it
# PUM1 PUF domain R5-RSD, sequence (Q14671 828-1176 C1007R/R1008S/Q1011D): as the sequence (Q14671 828-1176 C935D/R936W/Q939R) above, with D108C, W109R, R112Q, C180R, R181S, Q184D counted along it
# PUM1 PUF domain R8-FYR, sequence (Q14671 828-1176 N1122F/Q1126R): as the sequence (Q14671 828-1176 C935D/R936W/Q939R) above, with D108C, W109R, R112Q, N295F, Q299R counted along it
# PUM1 PUF domain R4-WAC, sequence (Q14671 828-1176 N971W/H972A/Q975C): as the sequence (Q14671 828-1176 C935D/R936W/Q939R) above, with D108C, W109R, R112Q, N144W, H145A, Q148C counted along it
# PUM1 PUF domain R3-GPC, sequence (Q14671 828-1176 C935G/R936P/Q939C): as the sequence (Q14671 828-1176 C935D/R936W/Q939R) above, with D108G, W109P, R112C counted along it
# PUM1 PUF domain R5-RHC, sequence (Q14671 828-1176 C1007R/R1008H/Q1011C): as the sequence (Q14671 828-1176 C935D/R936W/Q939R) above, with D108C, W109R, R112Q, C180R, R181H, Q184C counted along it
# PUM1 PUF domain R1-RHR, sequence (Q14671 828-1176 S863R/R864H/Q867R): as the sequence (Q14671 828-1176 C935D/R936W/Q939R) above, with S36R, R37H, Q40R, D108C, W109R, R112Q counted along it
# PUM1 PUF domain R3-WYG, sequence (Q14671 828-1176 C935W/R936Y/Q939G): as the sequence (Q14671 828-1176 C935D/R936W/Q939R) above, with D108W, W109Y, R112G counted along it
# PUM1 PUF domain R8-MHR, sequence (Q14671 828-1176 N1122M/Y1123H/Q1126R): as the sequence (Q14671 828-1176 C935D/R936W/Q939R) above, with D108C, W109R, R112Q, N295M, Y296H, Q299R counted along it
# PUM1 PUF domain R4-GPM, sequence (Q14671 828-1176 N971G/H972P/Q975M): as the sequence (Q14671 828-1176 C935D/R936W/Q939R) above, with D108C, W109R, R112Q, N144G, H145P, Q148M counted along it
# PUM1 PUF domain R8-KFD, sequence (Q14671 828-1176 N1122K/Y1123F/Q1126D): as the sequence (Q14671 828-1176 C935D/R936W/Q939R) above, with D108C, W109R, R112Q, N295K, Y296F, Q299D counted along it
# PUM1 PUF domain R3-IWT, sequence (Q14671 828-1176 C935I/R936W/Q939T): as the sequence (Q14671 828-1176 C935D/R936W/Q939R) above, with D108I, R112T counted along it
# PUM1 PUF domain R5-IYH, sequence (Q14671 828-1176 C1007I/R1008Y/Q1011H): as the sequence (Q14671 828-1176 C935D/R936W/Q939R) above, with D108C, W109R, R112Q, C180I, R181Y, Q184H counted along it
# PUM1 PUF domain R3-ARD, sequence (Q14671 828-1176 C935A/Q939D): as the sequence (Q14671 828-1176 C935D/R936W/Q939R) above, with D108A, W109R, R112D counted along it
# PUM1 PUF domain R5-GMI, sequence (Q14671 828-1176 C1007G/R1008M/Q1011I): as the sequence (Q14671 828-1176 C935D/R936W/Q939R) above, with D108C, W109R, R112Q, C180G, R181M, Q184I counted along it
# PUM1 PUF domain R8-KHT, sequence (Q14671 828-1176 N1122K/Y1123H/Q1126T): as the sequence (Q14671 828-1176 C935D/R936W/Q939R) above, with D108C, W109R, R112Q, N295K, Y296H, Q299T counted along it
# PUM1 PUF domain R5-SGT, sequence (Q14671 828-1176 C1007S/R1008G/Q1011T): as the sequence (Q14671 828-1176 C935D/R936W/Q939R) above, with D108C, W109R, R112Q, C180S, R181G, Q184T counted along it
# PUM1 PUF domain R5-LNL, sequence (Q14671 828-1176 C1007L/R1008N/Q1011L): as the sequence (Q14671 828-1176 C935D/R936W/Q939R) above, with D108C, W109R, R112Q, C180L, R181N, Q184L counted along it
sequence,measurement,setting,value
GGCUAGAACUAGUGGAUCCCCCGGCGCCCGGCGGCUCGAGCCCGGGUAAGUGUAAGUAGUCUGCAUGCCGCCGGGCGCCAUGCCUGCAGGUCGACUCUAGAAAACAUG,binding signal,PUM1 PUF domain R3-SRS,2.81 log2 enrichment (interaction score)
same,binding signal,PUM1 PUF domain R3-WYG,3.09 log2 enrichment (interaction score)
same,binding signal,PUM1 PUF domain R3-IWT,3.1 log2 enrichment (interaction score)
same,binding signal,PUM1 PUF domain R3-ARD,4.51 log2 enrichment (interaction score)
same,binding signal,PUM1 PUF domain R3-DWR,1.12 log2 enrichment (interaction score)
GGCUAGAACUAGUGGAUCCCCCGGCGCCCGGCGGCUCGAGCCCGGGUAAGUGUGAAUAGUCUGCAUGCCGCCGGGCGCCAUGCCUGCAGGUCGACUCUAGAAAACAUG,binding signal,PUM1 PUF domain R5-SGT,2.85 log2 enrichment (interaction score)
GGCUAGAACUAGUGGAUCCCCCGGCGCCCGGCGGCUCGAGCCCGGGUAAGUGUACAUAGUCUGCAUGCCGCCGGGCGCCAUGCCUGCAGGUCGACUCUAGAAAACAUG,binding signal,PUM1 PUF domain R4-WAC,2.99 log2 enrichment (interaction score)
GGCUAGAACUAGUGGAUCCCCCGGCGCCCGGCGGCUCGAGCCCGGGUAAGUGUUAAUAGUCUGCAUGCCGCCGGGCGCCAUGCCUGCAGGUCGACUCUAGAAAACAUG,binding signal,PUM1 PUF domain R5-RHC,5.98 log2 enrichment (interaction score)
same,binding signal,PUM1 PUF domain R5-GMI,2.18 log2 enrichment (interaction score)
same,binding signal,PUM1 PUF domain R5-LNL,3.35 log2 enrichment (interaction score)
same,binding signal,PUM1 PUF domain R5-RSD,2.65 log2 enrichment (interaction score)
GGCUAGAACUAGUGGAUCCCCCGGCGCCCGGCGGCUCGAGCCCGGGUAAGUGUAAAUAGUCUGCAUGCCGCCGGGCGCCAUGCCUGCAGGUCGACUCUAGAAAACAUG,binding signal,PUM1 PUF domain R5-RHC,3.15 log2 enrichment (interaction score)
same,binding signal,PUM1 PUF domain R8-FYR,5.38 log2 enrichment (interaction score)
same,binding signal,PUM1 PUF domain R8-MHR,3.92 log2 enrichment (interaction score)
same,binding signal,PUM1 PUF domain R3-SRS,4.33 log2 enrichment (interaction score)
same,binding signal,PUM1 PUF domain R4-WAC,3.2 log2 enrichment (interaction score)
same,binding signal,PUM1 PUF domain R2-LWT,1.6 log2 enrichment (interaction score)
same,binding signal,PUM1 PUF domain R3-GPC,2.57 log2 enrichment (interaction score)
same,binding signal,PUM1 PUF domain R4-GPM,2.8 log2 enrichment (interaction score)
same,binding signal,PUM1 PUF domain R5-IYH,4.47 log2 enrichment (interaction score)
same,binding signal,PUM1 PUF domain R3-DWR,0.88 log2 enrichment (interaction score)
GGCUAGAACUAGUGGAUCCCCCGGCGCCCGGCGGCUCGAGCCCGGGUAAGUGUAAAGAGUCUGCAUGCCGCCGGGCGCCAUGCCUGCAGGUCGACUCUAGAAAACAUG,binding signal,PUM1 PUF domain R2-LWT,2.4 log2 enrichment (interaction score)
GGCUAGAACUAGUGGAUCCCCCGGCGCCCGGCGGCUCGAGCCCGGGUAAGUGUAAAAAGUCUGCAUGCCGCCGGGCGCCAUGCCUGCAGGUCGACUCUAGAAAACAUG,binding signal,PUM1 PUF domain R2-LWT,5.62 log2 enrichment (interaction score)
GGCUAGAACUAGUGGAUCCCCCGGCGCCCGGCGGCUCGAGCCCGGGUAAGUGUAAUUAGUCUGCAUGCCGCCGGGCGCCAUGCCUGCAGGUCGACUCUAGAAAACAUG,binding signal,PUM1 PUF domain R3-SRS,1.65 log2 enrichment (interaction score)
same,binding signal,PUM1 PUF domain R3-WYG,4.81 log2 enrichment (interaction score)
same,binding signal,PUM1 PUF domain R3-GPC,2.82 log2 enrichment (interaction score)
same,binding signal,PUM1 PUF domain R3-DWR,3.53 log2 enrichment (interaction score)
GGCUAGAACUAGUGGAUCCCCCGGCGCCCGGCGGCUCGAGCCCGGGUAAGUGUCAAUAGUCUGCAUGCCGCCGGGCGCCAUGCCUGCAGGUCGACUCUAGAAAACAUG,binding signal,PUM1 PUF domain R5-RSD,2.74 log2 enrichment (interaction score)
GGCUAGAACUAGUGGAUCCCCCGGCGCCCGGCGGCUCGAGCCCGGGUAAGCGUAAAUAGUCUGCAUGCCGCCGGGCGCCAUGCCUGCAGGUCGACUCUAGAAAACAUG,binding signal,PUM1 PUF domain R8-FYR,5.29 log2 enrichment (interaction score)
same,binding signal,PUM1 PUF domain R8-KFD,5.69 log2 enrichment (interaction score)
same,binding signal,PUM1 PUF domain R8-KHT,4.89 log2 enrichment (interaction score)
GGCUAGAACUAGUGGAUCCCCCGGCGCCCGGCGGCUCGAGCCCGGGUAAGUGUAAAUUGUCUGCAUGCCGCCGGGCGCCAUGCCUGCAGGUCGACUCUAGAAAACAUG,binding signal,PUM1 PUF domain R1-RHR,2.91 log2 enrichment (interaction score)
GGCUAGAACUAGUGGAUCCCCCGGCGCCCGGCGGCUCGAGCCCGGGUAAGUGUAAAUCGUCUGCAUGCCGCCGGGCGCCAUGCCUGCAGGUCGACUCUAGAAAACAUG,binding signal,PUM1 PUF domain R1-RHR,2.88 log2 enrichment (interaction score)
